The panel holds about 83,000 compounds, 20% with a hit somewhere; the sample as a whole holds those more often.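 For each line, cells grew in 96-well plates with the test compound present at a single concentration for 48 hours.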 Activity calls are given as the source filed them. Rule for the calls: active = growth percent below 10; inactive = the rest.
What was measured:
Assay in all cases: NCI-60 one-dose screen, 48 h (100 = growth as untreated, 0 = no growth, -100 = all killed)
Conditions in all cases: 10 µM unless noted
NCI-H23 lung = system: NCI-H23 lung
NCI-H226 lung = system: NCI-H226 lung
NCI-H322M lung = system: NCI-H322M lung
HOP-62 NSCLC = system: HOP-62 NSCLC
NCI-H460 lung = system: NCI-H460 lung
HOP-92 NSCLC = system: HOP-92 NSCLC
A549/ATCC NSCLC = system: A549/ATCC NSCLC
786-0 renal = system: 786-0 renal
COLO 205 colon = system: COLO 205 colon

Measured: growth

NS(=O)(=O)c1ccc(-n2ncc3c(SCc4ccccc4)ncnc32)cc1
inactive: NCI-H23 lung 100% | NCI-H226 lung 99.8% | NCI-H322M lung 87.7% | HOP-62 NSCLC 66.9% | NCI-H460 lung 105% | HOP-92 NSCLC 43% | A549/ATCC NSCLC 80.8% | 786-0 renal 85.1% | COLO 205 colon 110%

O=C(CSc1ncc(-c2ccccc2)n1-c1ccccc1)Nc1ccc(-c2nc3ccccc3s2)cc1
inactive: NCI-H23 lung 62.6% | NCI-H226 lung 103% | NCI-H322M lung 90.1% | HOP-62 NSCLC 73.1% | NCI-H460 lung 36.3% | HOP-92 NSCLC 95.6% | A549/ATCC NSCLC 20.3% | 786-0 renal 69.8% | COLO 205 colon 103%

N#CC1c2ccccc2C=CN1C(=O)N(c1ccccc1)c1ccccc1 (stereo unspecified)
inactive: NCI-H23 lung 66.6% | NCI-H226 lung 95.9% | NCI-H322M lung 103% | HOP-62 NSCLC 101% | NCI-H460 lung 101% | HOP-92 NSCLC 45.6% | A549/ATCC NSCLC 91.4% | 786-0 renal 95.5%
active: COLO 205 colon -41.6%

O=CNc1ccc2c(c1)Cc1cc([N+](=O)[O-])ccc1-2
inactive: NCI-H23 lung 37.9% | NCI-H226 lung 66.5% | HOP-62 NSCLC 26.5% | NCI-H460 lung 15.8% | HOP-92 NSCLC 42.4% | A549/ATCC NSCLC 18.6% | 786-0 renal 38.1%
active: NCI-H322M lung 9.9% | COLO 205 colon 1.14%
